Consider 15 compounds from PubChem BioAssay.

Calls of active or inactive are those of the source.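 Rule for the calls: active = viability loss from added drug above about 55%, and viability with drug at most 40%, in both replicates (limit read from the data, passing the limit was not always enough); inconclusive = both conditions met in only one replicate; inactive = neither replicate meets both conditions.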

The nature of the experiment: MRP1 drug-resistance reversers in H69AR cells – cell-based, doxorubicin co-treatment, pilot screen (AID 601). The conditions noted are these: H69AR cells + 2 uM doxorubicin, CellTiter-Glo, 72 h; at 10 µM; stronger effect = higher value. (In general: ATP-based viability assays read luminescence as a measure of living cells.)
Consider `CCOC(=O)c1nnc2cc(-c3ccc(Br)cc3)nn2c1C`, for which the differential viability (reversal) is 6.1% (inactive).
In the case of `COc1cccc(C(=O)Nc2c(C(N)=O)oc3ccccc23)c1` it was -13.6% (inactive); in that of `CCn1c(CNc2ccc(OC)cc2)nnc1SCC(=O)c1ccc(OC)cc1`, -14.7% (inactive).
In the case of `COc1ccc(Br)cc1C1N2CC3(C)CN1CC(C)(C2)C3=O` (stereo not given) it was -33% (inactive).
Then `CCOC(=O)c1sc(NC(=O)CSc2n[nH]c(-c3ccccc3)n2)c(C#N)c1C`, with 9.27% (inactive).
Regarding `CCOC(=O)N1CCN(CCC(=O)c2ccc(Cl)cc2)CC1`, the differential viability (reversal) was -5.11% (inactive).
Turning to `CCOC(=O)c1c(C)oc2c1c(C(c1ccncc1)N1CCOCC1)c(O)c1ccccc12` (stereo not given), the differential viability (reversal) was -5.27% (inactive).
For `Cc1c(NC(=O)c2ccc(=O)oc2)c(=O)n(-c2ccccc2)n1C`, the differential viability (reversal) is -18.7% (inactive).
As for `CCOc1ccccc1-n1nnnc1SCC(=O)Nc1cc2oc3ccccc3c2cc1OC`, the differential viability (reversal) was -11.1% (inactive).
Take `CC1=C(C(=O)OC2CCCCC2)C(c2ccc(C)o2)C2=C(CC(C)(C)CC2=O)N1` (stereo not given): the differential viability (reversal) was 13.1% (inactive).
`Cc1nc2ccccc2c(=O)n1NC(=O)c1c(O)c2c(n(CC(C)C)c1=O)CCCC2`: the differential viability (reversal) was -17.2% (inactive).
Regarding `COc1ccc(C2=NOC(C(=O)Nc3cc(Br)ccc3O)C2)cc1OC` (stereo not given), the differential viability (reversal) is -10.5% (inactive).
`Cc1ccc(NC(=O)c2oc3ccc(S(=O)(=O)N4CCOCC4)cc3c2C)cc1C`: the differential viability (reversal) is -5.16% (inactive).
Consider `Cc1nn(-c2nc3ccccc3s2)c(C)c1Oc1ccccc1O`, for which the differential viability (reversal) was -6.93% (inactive).
Then `Cc1ccc(S(=O)(=O)c2cc3c(=O)n4ccccc4nc3n(CC3CCCO3)c2=N)cc1C` (stereo not given), with 2.4% (inactive).
